About 210 (0.4%) of roughly 52,000 sequences were called active. This excerpt belongs to a sample that is enriched for actives. Values without a mark were called inactive.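 The calls were made as follows: active = gene whose silencing raises cell survival under the drug, median off-target-corrected z-score across its silencing RNAs 2 or more; inactive = the rest.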

This experiment in a line: Resistance to Poly (ADP-Ribose) Polymerase inhibitor: Gene Identification via Genome-wide siRNA Screen. Particulars: mouse BRCA2 R2336H ES cells, olaparib, CellTiter-Glo viability; hits give high values. The source says: The role of Poly (ADP-Ribose) Polymerase (PARP) proteins in DNA repair has been elegantly utilized for the synthetic lethality-based treatment of BRCA-deficient tumors by PARP inhibitors. PARP inhibitors are now being used for treatment of BRCA-deficient breast and ovarian cancers. […] While several mechanisms of drug resistance have been identified, majority of these tumors develop drug resistance due to unknown causes. To identified novel regulators of chemo-resistance in BRCA2-mutated cells, we performed a genome wide siRNA library screen. We have found ES cells expressing a hypomorphic allele of BRCA2 to be hypersensitive to PAPP inhibitors (such as olaparib). We used ES cells expressing a mutant allele of BRCA2 that has a single amino acid substitution at position 2336 (arginine to histidine, R2336H). The screen was conducted using an Ambion (Thermo) Silencer Mouse Genome siRNA collection. The library targets 17,575 mouse genes with 3 siRNAs per gene. TET2 (E130014J05Rik) was identified as a top candidate.
Transfections were performed in 384 well plates (Corning 3707). Plates were coated with 0.1% gelatin in H2O overnight at ambient temperature. Gelatin solution was aspirated (BioTek EL406) and siRNAs were printed using a Bravo VPrep liquid handler integrated within a BioCel automation platform (Agilent). Cell viability was measured using CellTiter Glo (Promega). For transfections, […] of serum free media containing Lipofectamine RNAiMax […] was added to wells containing siRNA (0.8pmol). Lipid and siRNA were allowed to complex for 45 min at ambient temperature before addition of 1000 cells in DMEM, 30% FBS to yield final transfection mixtures containing 20 nM siRNA in DMEM, 15% FBS. PARPi (olaparib, AZD2281) was added 48 h post-transfection (500 nM) and viability (CellTiter Glo, Promega) was assayed 72 h later on a PerkinElmer Envision 2104 Multilabel plate reader. Ambion Silencer Select Negative Control #2 was incorporated on all screening plates (16 wells) and the median negative control value on each plate was used for normalization. An siRNA targeting Trp53 was used as a positive control. This control yielded a median protective effect of ~1.9 fold versus negative control throughout the screen. The median absolute deviation (MAD) based z-score was calculated for each siRNA. Genes were then ranked by taking the median value for all siRNAs tested against a given gene. Scores were also adjusted for seed-based off-target effects to help deprioritize likely false positives.
On the technique in general: In ATP-based viability assays light output follows the ATP content of the culture.
In the case of GGUAACUGAGAAAACCAGATT against Adam29, the z-score is 1.12 (active).

Take CGUGUAAAAGCCGGAUUGATT against 1500015L24Rik: the z-score is 0.909.

On to CGGACUAAGUUUCAAAUCGTT against Pcdha2, for which the z-score was -0.594.

Consider GGAGAUGAAGAGGUUGGUUTT against Olig3, for which the z-score was -0.366.

With CCCUACCUUGAACGAGUACTT against Apoa1, the z-score is 0.773 (active).

In the case of GGUACCUGUUUGUUUUACATT against Epb4.1l4b, the z-score was 5.02.

As for GGUUAUGAGGCUUAAUAAATT against 2810423G08Rik, the z-score was 1.54.

As to GGACGUGUGGCUGUUGACATT against Sdc1, the z-score was -2.23.

As to GGCACAAAGGCAGUUAUUCTT against 1110049G11Rik, the z-score was 0.847.

Take GGAGAUGGCUUCUCUCUCGTT against Rarg: the z-score was 1.37 (active).

On to GCUCUGCUAGUCAACUGCATT against Nrip2, for which the z-score was 0.681.

Turning to CCUAUGUCAUCAUUGGAGUTT against 2310005G13Rik, the z-score is 0.537.

Turning to “GCGAUUAAUGGCAUAGUUUTT against Sara1”, the z-score is -1.04.

In the case of GCAACAUGGCCCUUACCAUTT against Plcb2, the z-score is -0.797.

GGAGAAGAAGAAAAGAACATT against Pom121: the z-score was -3.12.

In the case of GGAAGUCCGUUUUUAAGAATT against 4732429I09Rik, the z-score was -0.792.

For GCCUAAAAAAUCUCUGUGATT against Zswim3, the z-score is -1.39.

For the sequence GGAAGCUGGUUCCUGUUUUTT against Bid3, the z-score is 2.66 (active).

Consider GCCACCCACCUAAAAUCAATT against BC025872, for which the z-score is 0.573.

For GGCCCAUUGAUCUGUGAUATT against Klk8, the z-score was -0.338.

In the case of GGAAGCAGAAUUGUAAAGATT against Bid3, the z-score is 2.41 (active).

GGAUGUCCCACUGCUUUACTT against 5730466C23Rik: the z-score is -0.562.

Regarding GGGUAGCUGGCGAAUCAAATT against Ptpro, the z-score is 1.43.

With GGAGGAAAGAAUGUGUAAATT against Birc3, the z-score is -0.544.

Regarding GCAUUGGCUGUACUACUAUTT against Psg18, the z-score was -0.196.

With GGUUGACAUCGACCAAUCATT against Klhl1, the z-score was 1.3 (active).

With GGUCAUCUAUCGUGUGCUGTT against Lamb2, the z-score is 1.09.

For the sequence “GGUGUGACACCUAAGAUGATT against AW212607”, the z-score is 1.39.

Consider GCUACUAUUGUGUUCUGAATT against Drd1a, for which the z-score was -0.386.

Turning to GGCAUUCGAAGGGACAGAUTT against Arg2, the z-score is -0.343.

For the sequence “GGAAGAAAACAUGGAAGAATT against Usp47”, the z-score is 3.28 (active).

For the sequence “CGAUUAUGACCGAUAUAGATT against Fusip1”, the z-score was 0.823.

Regarding CCUGGCUAAUGACUAGCUCTT against D730046L02Rik, the z-score is -0.501.

As to GGCCAGCAGACUAUUUAUUTT against 1110021N07Rik, the z-score was -1.57.

On to “GCCACCUUGUUUCUCGAACTT against 1810008A18Rik”, for which the z-score was 0.925.

Turning to GGAACUGAUGAAUAUUUCATT against Chrnb1, the z-score is 0.177 (active).

With GGUGCUAGUGUAUGAAUUATT against 9830109N13Rik, the z-score is 2.24.

In the case of GGAAGACAUGAAAUUGUUCTT against Psma3, the z-score is -2.92.

Turning to “GGCAAAGAUCGCAUCUUAATT against Eif2c2”, the z-score is 0.222.

Regarding GCUAUUAUUGCAAUGUCAGTT against Trim38, the z-score was -0.00296.

On to “CGAAAAUCAAGGGAGCUCATT against Rnf19”, for which the z-score is -0.128.

With GCCUCUGAGUUGCAUGAGUTT against Ppp2r5b, the z-score is 2.37 (active).

Consider GGAGAAACUUCAACUCUUATT against Resp18, for which the z-score is 0.73.

In the case of CGUCUCAACAGAGUUGGAGTT against Hrmt1l1, the z-score is 0.151.

With GGGAGCUCCAUUUAAAUUATT against A230103N10Rik, the z-score is 0.137.

As to GCAGUCUGGUUCUCUCAAATT against Cryl1, the z-score was 2.21.

In the case of GGUGAUAACUCCCUAGUAGTT against Rai12, the z-score was -1.43.

Regarding GGAUUUUUCUUUUGAGCGATT against Figf, the z-score was -0.866.

As to GGACUUUUAUUUUGUUAGCTT against Pacsin2, the z-score was 3.01 (active).

Turning to “GGUGACAAUAAAAUGGUGATT against Fabp1”, the z-score is 0.496.

As to CCCUUCCAACAAUUAUACUTT against Tmem27, the z-score is 1.04.

For GCUUUUACAAGACCUGUUCTT against Pde2a, the z-score was 1.02 (active).

With GCAGAUCUCUUACGUCAUCTT against Adam9, the z-score was 0.749.

Consider “GGAGUAAUCAUGCUGGAGCTT against 9930104L06Rik”, for which the z-score was 0.406.

In the case of GGAUCGCUCAUGGAUAUUUTT against Fus, the z-score was -0.22 (active).

Take GGAAGAAUUGAACCACAGGTT against Papolg: the z-score is 0.756.

In the case of GGAUAGUAACGGAAACUUGTT against Usp25, the z-score was 2.49.

Regarding GGAAACUUCUGCACUUGGGTT against 4930474M22Rik, the z-score is 1.02.

GGGUACAAUAUCCUUAAGUTT against D430033A06Rik: the z-score is -0.51.

Take GGCCCACCUAUUUCAUCUCTT against Actl7b: the z-score is 0.808.

On to GCUGUCCACUGCUUAAAUCTT against Isyna1, for which the z-score is 0.392.

With GGUUCACCUGUCAAGUGGATT against Hfe, the z-score was 0.781.

For GCUCUACUGCUUCCUUGUUTT against Olfr973, the z-score is -2.32.

In the case of CCCACUAAGAAACAAUCUATT against Gp1ba, the z-score is 0.484.

As to GGAUUCCCUAUCCCAUACCTT against Araf1, the z-score was 4.36 (active).

In the case of GGAGUACGUUGACAUCAUCTT against Timp4, the z-score is -1.01.

For CCAUAAACGACGAAAUGAUTT against Usp11, the z-score was 2.97 (active).

Consider GCCUUCAAAUGAAGGAAGGTT against Olfr699, for which the z-score is -0.519.

For the sequence GGUAAUUUGUUUGUGGUGATT against Mtnr1b, the z-score was -0.531.

In the case of GGGUAACAGUGGUGAACCUTT against Col1a1, the z-score is -1.52.

In the case of CCUUAUCCAAGAGUAGGGCTT against AY534250, the z-score was 1.03.

Consider GGAAUUGUACAAAUGACCUTT against Adam29, for which the z-score was -0.0465 (active).

For GGAGAACUGUCAGAACGAGTT against Gpx2, the z-score is -2.7.

For GGAAGAGAAAGACCUGAGATT against Glra1, the z-score was -0.8.

Take GCAGCACCUUUGUGGUUCCTT against Ins2: the z-score is -0.904.

Regarding CCACCAGACUCAUAUUAACTT against LOC433501, the z-score is -0.496.

For GGAUAAAUGGUUCUAGAAATT against 3110006P09Rik, the z-score is -0.433 (active).

For the sequence GCUUGACCCUACACUACAGTT against Olfr1121, the z-score was 1.25.

Take GCUUAAGGACGCAUUGAAATT against Pthlh: the z-score was -0.0187.

Consider GGGAGCUCUAAAAAAAGUGTT against Olfr390, for which the z-score is 0.0742.

Turning to GCUGUUUUAUCUCCAAUGGTT against Araf1, the z-score was 1.6 (active).

CCGACGUGCAUGGAGAAAATT against 1700030J22Rik: the z-score was -1.71.

For GGAUUCGAUUCUUCCAAAATT against Peli2, the z-score is -1.02.

Turning to GGAGAGCUGGAACAAUAGCTT against Bcl2l2, the z-score is 2.66 (active).

Turning to GGACGUGACAGACAUUAUUTT against Htr5b, the z-score is -0.897.

On to GGAUUGAGCUACAAGAAUATT against E330016A19Rik, for which the z-score was -0.0566.

For the sequence GCAAUGUCGCCAAACGUAATT against Zfpn1a1, the z-score is -0.213.

Turning to CCCUCGAUCCUUUUCACCUTT against Gja4, the z-score was 1.09.

On to GCCCGACAGGAGAUAUUUATT against B230340J04Rik, for which the z-score is -1.19.

For the sequence GCCUCAUUGAAAGGAUCCATT against GnT-IX, the z-score was -0.888.

For the sequence CCUUCUGUAGUUGGAAUCATT against 1110038F21Rik, the z-score was -0.558.

CCGGGUCAGGACAAUUCAUTT against Hsd17b1: the z-score is 1.29 (active).

Take “CGGCAGGAUGAAUGAGAUCTT against Bccip”: the z-score was 0.692.

In the case of GGGAGAAUUACCAAGAUCUTT against Elac1, the z-score was 2.5.

Regarding GGAUUUCCUGGAAAAUUCCTT against Siat8a, the z-score is 0.62.

Regarding GGCAAAUGGUCUUUAUGCATT against Zfp606, the z-score was -0.699.

Regarding “GCUGAUUUCCAAAGAUAAUTT against Glycam1”, the z-score is 0.301.

For the sequence GGAAACAACGGAUCCAAAATT against Plcb3, the z-score is 2.47 (active).

As for “GGAGAAGAUCGGAUGGCGATT against Itgb5”, the z-score was -0.391.

On to GGACAAGCUCCAAAACAACTT against Sfrs4, for which the z-score was -1.45.

Take GCCCAAACUCAAGCAAGUCTT against Trpm3: the z-score is -2.79.

On to GGAAAUACGGCUUCAUCUATT against Cyp26a1, for which the z-score was 0.936.

With “CCAAAUUCAUUCUAGCUCGTT against Copeb”, the z-score was 0.474.

As to GCAAUGAACUAUGAAGGCATT against Npm1, the z-score is 0.811 (active).

Regarding GGAAUUUUCUAUAGUCCGGTT against Flrt2, the z-score was 0.268.

Consider “GCAUUCAGAAUGAGCUGACTT against Nfasc”, for which the z-score is -0.0641.

The values above are taken from PubChem BioAssay AID1347423 (Functional Genomics Laboratory (NCATS/FGL), 2020).
